Most compounds without a hit are left out; they make up all but 14% or so of the library.
4-MU autofl: compound fluoresces in the 4-MU spectral region. max dye-equivalent concentration, M. compound autofluorescence, 340/450 nm, 4-MU equivalents; stronger effect = higher value. 11% of 59,000 active; in the data active means max dye-equivalent concentration above about 10 nM; inconclusive means mostly about 1.1 nM to 9.6 nM
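Intrinsic fluorescence at 340/450 nm (ex/em) was read after 15 min at room temperature in pH 8.0, 100 mM Tris. Each compound concentration expressed as 4-MU-equivalent concentration from a six-point 4-MU standard series on each plate.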
A350 autofl: A350 region autofluorescence; Compound autofluorescence, 340/450 nm, Alexa 350 dye-equivalents; stronger effect = higher value; AID 590; 11% of 59,000 active; max dye-equivalent concentration, M; in the data active means max dye-equivalent concentration above about 10 nM; inconclusive means mostly about 1.1 nM to 9.6 nM
AID923: qHTS Assay for Allosteric/Competitive Inhibitors of Caspase-1: Spectroscopic Profiling in AFC Spectral Region; 1.1% of 75,000 active; Potency, µM (series often up to 57.5 µM), for inactives: at the highest dose fluorescence increase, hits mostly activators; compound fluorescence, AFC spectral region (405/520 nm); further: potency means the concentration at half of the fitted maximal effect; 0% is about no effect
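Baseline compound fluorescence (AFC region, 405 nm ex/520 nm em) taken from the intercept of kinetic reads with 50 nM caspase-1 and 5 uM Ac-WEHD-AFC; normalized to an on-plate AFC standard curve; compounds titrated up to 57 uM.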
HADH2 inh: inhibitors of human HADH2 dehydrogenase | Q99714 | recombinant HADH2, NADH fluorescence, beta-hydroxybutyryl-CoA | Potency, µM (doses to about 57.1 µM), without a hit: top-dose activity change, negative = inhibition, most hits filed as inhibitors | 3.4% of 73,000 active; further: potency means the concentration at half of the fitted maximal effect; on the % scale 0 is the no-effect control and ±100 the full control effect; nearly all actives have a fitted effect of over 60% in size
Target sequence (Q99714 whole entry, looked up, one chain of several): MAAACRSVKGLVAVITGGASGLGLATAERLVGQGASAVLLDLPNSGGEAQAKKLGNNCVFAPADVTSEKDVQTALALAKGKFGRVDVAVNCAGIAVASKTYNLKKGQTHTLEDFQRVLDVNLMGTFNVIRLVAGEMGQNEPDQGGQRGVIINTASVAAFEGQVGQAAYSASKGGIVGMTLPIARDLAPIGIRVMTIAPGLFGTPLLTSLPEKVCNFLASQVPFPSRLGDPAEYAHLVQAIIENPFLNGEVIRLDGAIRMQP
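Buffer 100 mM Tris-HCl pH 9.0/0.01% Tween-20; HADH2 20 nM; NAD+ 1 mM; beta-hydroxybutyryl-CoA 90 uM (all final). 15 min cpd preincubation, RT.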
CRE Fsk mod: CRE-bla signaling modulation under forskolin stimulation; CHO CRE-bla reporter (cAMP response element driving beta-lactamase), forskolin EC10, beta-lactamase ratio; Potency, µM (series often up to 38.2 µM), inactives show top-dose activity change, negative = inhibition, actives largely listed as activators; 2.5% of 71,000 active; active means well fitted activation curve with a large enough effect in the signal ratio, with a control signal flat, not every such curve was filed as active; inconclusive means small, poorly fitted or top-dose-only effect, or effect the other way, or a change in a side signal; the % refers to the signal ratio; further: potency means the concentration at half of the fitted maximal effect; % of control where 0% means no effect
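CHO CRE-bla cells, overnight plating in Opti-MEM with 0.5% dialyzed FBS; cpd titration + EC10 NKH 477, 3 h 37 °C; CCF4 2 h RT; ex 405/em 460 vs 530 ratio → %Activity, AC50.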
HSD17B inhib: blocks hydroxysteroid 17-beta dehydrogenase activity; recombinant HSD17B10, NADH fluorescence kinetic; Q99714; 7.6% of 75,000 active; AID 893; Potency, µM (top dose mostly 57.1 µM), without a hit: top-dose activity change, negative = inhibition, actives largely listed as inhibitors;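 further: the protocol describes HADH2 (HSD17B10) and not the HSD17B4 of the title; potency means the concentration at half of the fitted maximal effect; on the % scale 0 is the no-effect control and ±100 the full control effect; nearly all actives have a fitted effect of over 70% in size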
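Enzyme plus compound, 15 min room temperature; substrate mix added (NAD+ 1 mM, beta-hydroxybutyryl-CoA 90 uM final); plates read kinetically for NADH fluorescence. HADH2 was His-tagged, E. coli-derived, 20 nM.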
Starred values were filed as active, the others as inactive; i = inactive; ? = inconclusive; / = no result shown; [ ] = remark or other dose. Unless noted, the call rests on the fitted dose curve; in most records, active means well fitted curve in the direction sought with a large enough effect; inconclusive means small, poorly fitted or top-dose-only effect, or another doubt; inactive means no such curve, though single readings can be large; an effect the other way counts as inactive or inconclusive.

SMILES	4-MU autofl	A350 autofl	AID923	HADH2 inh	CRE Fsk mod	HSD17B inhib
COc1ccc(C2/C(=C(/O)c3ccccc3)C(=O)C(=O)N2CC(C)O)c(OC)c1 (centres undefined)	i	?	0.3%	1.4%	?	-4.1%
N#Cc1cnc(SCC(=O)Nc2ccccc2C(F)(F)F)nc1N	1.01e-08M*	1.06e-08M*	2.5%	1.9%	?	-24.7%
CCOc1cc(N2CCOCC2)c(OCC)cc1NC(=O)Cn1[nH]c(=O)c2ccccc2c1=O	i	i	0.2%	22.4%	0.1µM*	8.4%
Cc1ccc2[nH]c(=O)c(COC(=O)C3CCCO3)cc2c1 (centres undefined)	1.08e-08M*	1.34e-08M*	0.6%	-11.1%	4.3%	-21.9%
Fc1ccc(NCc2nnc(SCc3nnc(-c4ccccc4)o3)n2CC2CCCO2)cc1 (centres undefined)	i	i	1.3%	24.9%	-6.2%	-9.8%
CC1CCC/C(=C\Nc2ccc3c(c2)OCO3)C1=O (centres undefined)	?	?	1.0%	?	-1.6%	-13.1%
Cc1cc(=O)oc2cc(OCC3CC(c4ccc(N(C)C)cc4)=NO3)ccc12 (centres undefined)	1.02e-08M*	1.1e-08M*	-0.3%	-5.7%	-6.7%	25.1µM*
CCOC(=O)c1ccccc1NCN1C(=O)CSC1=O	/	/	-1.9%	?	2.8%	31.6µM*
COC(=O)c1[nH]c2ccccc2c1NC(=O)CCN1CCSCC1	i	i	-1.2%	-6.1%	-12.4%	?
CC(=O)Nc1ccc(S(=O)(=O)N(C)CC(=O)NC2=NCCS2)cc1	i	i	-0.9%	4.9%	?	7.9%
Nc1nc2n(n1)C(c1cccc(Br)c1)CC(c1ccc(F)cc1)N2 (centres undefined)	/	/	-0.5%	-3.4%	-7.9%	0.3%
O=C(NCc1ccccc1)N(Cc1cc2cc3c(cc2[nH]c1=O)OCO3)CC1CCCO1 (centres undefined)	3.61e-07M*	3.06e-07M*	2.5%	?	3.5%	25.1µM*
C=CCOCC/C=C1/c2ccccc2C(OC)C1C (centres undefined)	/	/	-1.6%[11.5 µM]	-1.7%[11.4 µM]	/	1.9%[11.4 µM]
Clc1ccc(Cn2ncc3c(N4CCCC4)ncnc32)cc1	i	i	0.6%	15.4%	10µM*	-3.6%
CC(=O)C1=C(c2ccccc2)NC(=O)NC1c1ccccc1OCC#N (centres undefined)	i	i	-0.9%	-8.7%	-8.0%	-5.9%
Nc1nc2nccc(-c3ccc(Cl)cc3)n2n1	2.12e-06M*	3.45e-06M*	-2.4%	3.16µM*	16.8%	31.6µM*
O=C(O)c1cn(-c2ccccc2)nc1-c1ccncc1	i	i	0.2%	-28.7%	-9.0%	25.1µM*
CCCn1nc(CC(=O)O)c2ccccc2c1=O	?	1.23e-08M*	1.7%	26.9%	?	4.5%
COc1cc(OC)cc(C(=O)Nc2ccc(-c3nc4ccccc4o3)cc2)c1	/	/	0.7%	31.6µM*	18.1%	/
Cc1cc(C(=O)NCc2ccc3c(c2)OCO3)n(-c2ccccc2)n1	/	/	4.2%	3.3%	1.9%	-1.7%
O=S(=O)(NCCSc1nnnn1-c1ccccc1)c1cccs1	i	i	-1.0%	-5.2%	4.6%	2.1%
CC(C)c1ccc(C2CC(=O)N3CN(C)CSC3=C2C#N)cc1 (centres undefined)	/	/	-0.3%	2µM*	17.6%	25.1µM*
CCNc1nc(NC(C)C)nc(N(C#N)Cc2ccccc2)n1	i	i	0.7%	-4.8%	15.1%	-8.7%
CCCCCCN(C(=O)CCCCCN1C(=O)NC(c2ccc(-c3ccccc3)cc2)C(C(=O)OCc2ccccc2)=C1C)C(C(=O)NCCCC)c1ccc(OCC(=O)O)c(C(=O)O)c1 (centres undefined)	/	/	-5.2%	-0.9%	-24.1%	?
CC1(C)Cc2c(c(N3CCOCC3)nc3sc(C#N)c(N)c23)CS1	1.56e-07M*	2.07e-07M*	/	/	/	/
CC(C)(C)OC(=O)N1CCC[C@H]1c1nnc(SCc2c(F)cccc2Cl)o1	?	1.09e-08M*	0.9%	-9.4%	-1.6%	-4.8%
